Measurements taken from PubChem BioAssay (NCATS).
“And” between values parts separate entries of the source, which are not always exact repeats. Equal values may be shown once. A number with no mark means an inactive call. Records with an inconclusive call do not appear. A call without a number means that no potency is given here. The source made the active and inactive calls. Unless noted, calls come from the whole dose curve; as a rule, active = well fitted curve in the direction sought with a large enough effect; inconclusive = small, poorly fitted or top-dose-only effect, or another doubt; inactive = no such curve, though single readings can be large; an effect the other way counts as inactive or inconclusive.

Key:
[1] = AP1 Signaling Pathway (AID 357; active = well fitted curve in either direction with a large enough effect, not every such curve was filed as active;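 note: ME-180 reporter cells stimulated with EGF at its EC50 level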); conditions: ME-180 AP-1-bla reporter, EGF-induced, beta-lactamase ratio, 5 h; at 7.69 µM (top of the series) unless noted
How it was run: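 AP-1-bla ME-180 cells, Opti-MEM + 0.5% dialyzed FBS, plated overnight 37 °C. Cpd titration + EC50 EGF, 5 h 37 °C. CCF4 2.5 h RT; ex 405, em 460/530 ratio → %activity, AC50.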

[2] = target: Cytochrome P450 1A2 (Homo sapiens) (UniProt P05177); test: p450-cyp1a2 (AID 410; calls by dose curve; note: potency is the fitted concentration of half-maximal effect)
Chain of Cytochrome P450 1A2 (Homo sapiens) (P05177 whole entry, looked up): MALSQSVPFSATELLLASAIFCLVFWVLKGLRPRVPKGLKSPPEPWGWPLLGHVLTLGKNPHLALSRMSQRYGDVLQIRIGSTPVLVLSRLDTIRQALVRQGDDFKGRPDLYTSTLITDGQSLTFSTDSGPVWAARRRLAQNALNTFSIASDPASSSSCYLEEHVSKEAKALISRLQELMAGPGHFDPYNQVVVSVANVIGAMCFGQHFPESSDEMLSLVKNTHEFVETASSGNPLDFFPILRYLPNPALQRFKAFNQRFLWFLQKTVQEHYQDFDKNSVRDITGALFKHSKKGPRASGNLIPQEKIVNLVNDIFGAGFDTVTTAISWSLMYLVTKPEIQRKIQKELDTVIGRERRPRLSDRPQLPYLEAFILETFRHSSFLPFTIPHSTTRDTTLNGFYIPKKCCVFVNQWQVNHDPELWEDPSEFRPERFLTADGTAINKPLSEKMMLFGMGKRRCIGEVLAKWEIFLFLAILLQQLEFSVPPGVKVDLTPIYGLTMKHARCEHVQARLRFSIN
How it was run: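 20nM CYP1A2, 100uM Luciferin-ME (=Km), 100mM KPO4; cpd 10 min RT; +NADPH regen, 60 min RT; stop/detect 20 min; luminescence. Normalized to furafylline 57 uM = full inhibition.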

[3] = Stat Signaling Pathway (AID 446; active = well fitted curve in either direction with a large enough effect, not every such curve was filed as active;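 note: ME-180 cervical cancer cells given 40 pM IL-6 alongside compound; SIE-controlled beta-lactamase reporter measured as 460/530 nm FRET emission ratio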); conditions: ME-180 SIE beta-lactamase reporter, IL-6 stimulated, 5 h
How it was run: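 Compound effects on IL-6-induced STAT reporter activity were measured in ME-180 cells. After overnight culture, cells were co-treated with 40 pM IL-6 for 5 hrs before beta-lactamase substrate loading at room temperature.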

[4] = target: Glucocorticoid receptor (Homo sapiens) (UniProt P04150); test: GR-GFP Redistribution (AID 450;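 active = compounds whose dose series gives a full or clear partial fitted curve of increased nuclear translocation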; note: potency is the fitted concentration of half-maximal effect); conditions: U2OS GR-GFP nuclear translocation, laser cytometry, 2 h
Chain of Glucocorticoid receptor (Homo sapiens) (P04150 whole entry, looked up, the tested form may be a part): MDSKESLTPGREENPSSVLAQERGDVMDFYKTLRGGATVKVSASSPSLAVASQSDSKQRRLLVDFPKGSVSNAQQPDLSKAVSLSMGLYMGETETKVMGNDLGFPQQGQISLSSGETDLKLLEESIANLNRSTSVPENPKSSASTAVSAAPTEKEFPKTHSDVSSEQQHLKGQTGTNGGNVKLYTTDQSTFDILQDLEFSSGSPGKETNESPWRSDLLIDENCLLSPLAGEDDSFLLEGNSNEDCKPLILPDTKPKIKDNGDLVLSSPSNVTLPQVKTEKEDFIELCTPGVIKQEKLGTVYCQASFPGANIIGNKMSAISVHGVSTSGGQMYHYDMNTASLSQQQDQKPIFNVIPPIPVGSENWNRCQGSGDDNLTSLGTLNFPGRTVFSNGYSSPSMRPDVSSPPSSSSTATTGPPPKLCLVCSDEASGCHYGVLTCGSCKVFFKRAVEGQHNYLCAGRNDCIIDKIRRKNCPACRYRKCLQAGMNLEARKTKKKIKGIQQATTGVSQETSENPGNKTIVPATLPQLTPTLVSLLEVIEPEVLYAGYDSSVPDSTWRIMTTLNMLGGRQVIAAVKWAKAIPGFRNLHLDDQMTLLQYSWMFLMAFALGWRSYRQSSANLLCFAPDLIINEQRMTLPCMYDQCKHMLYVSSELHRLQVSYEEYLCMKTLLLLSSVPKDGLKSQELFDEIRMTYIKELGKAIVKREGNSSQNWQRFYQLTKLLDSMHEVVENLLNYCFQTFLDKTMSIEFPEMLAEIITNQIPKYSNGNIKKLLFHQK

[5] = target: Glucocorticoid receptor (Homo sapiens) (UniProt P04150); test: GR-EFC Redistribution (AID 451; calls by dose curve; note: potency is the fitted concentration of half-maximal effect); conditions: CHO-K1 GR-EFC translocation, beta-gal luminescence, 2 h
How it was run: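 CHO-K1 cells stably expressing nuclear-localized β-gal enzyme acceptor and GR fused C-terminally to the enzyme donor fragment; ligand-driven nuclear translocation restores β-gal by complementation. Compounds titrated up to 46 uM final, 2 h at 37 °C; luminescence read.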

[6] = target: Mitogen-activated protein kinase 10 (Mus musculus) (UniProt Q61831); test: JNK3 AlphaScreen Assay (AID 530; active = well fitted curve in either direction with a large enough effect, not every such curve was filed as active;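 note: kinase came from lysate of stimulated human HepG2 cells; signal reports phosphorylation of biotinylated GST-cJun 1-79 at Ser73 with 10 µM ATP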)
How it was run: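 Biotinylated GST-cJun(1-79) served as substrate for JNK3 in HepG2 lysates stimulated with IL-1beta and TNF-alpha. ATP was 10 uM final, pH 7.6. Ser73 phosphorylation was quantified by AlphaScreen (680 nm excitation).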

[7] = target: 3',5'-cyclic-AMP phosphodiesterase 4B (Homo sapiens) (UniProt Q07343); test: qHTS Assay for Inhibitors of PDE-IV (AID 607; active = well fitted activation curve with a large enough effect in the main read-out, with a control signal flat, not every such curve was filed as active)
Chain of 3',5'-cyclic-AMP phosphodiesterase 4B (Homo sapiens) (Q07343 whole entry, looked up): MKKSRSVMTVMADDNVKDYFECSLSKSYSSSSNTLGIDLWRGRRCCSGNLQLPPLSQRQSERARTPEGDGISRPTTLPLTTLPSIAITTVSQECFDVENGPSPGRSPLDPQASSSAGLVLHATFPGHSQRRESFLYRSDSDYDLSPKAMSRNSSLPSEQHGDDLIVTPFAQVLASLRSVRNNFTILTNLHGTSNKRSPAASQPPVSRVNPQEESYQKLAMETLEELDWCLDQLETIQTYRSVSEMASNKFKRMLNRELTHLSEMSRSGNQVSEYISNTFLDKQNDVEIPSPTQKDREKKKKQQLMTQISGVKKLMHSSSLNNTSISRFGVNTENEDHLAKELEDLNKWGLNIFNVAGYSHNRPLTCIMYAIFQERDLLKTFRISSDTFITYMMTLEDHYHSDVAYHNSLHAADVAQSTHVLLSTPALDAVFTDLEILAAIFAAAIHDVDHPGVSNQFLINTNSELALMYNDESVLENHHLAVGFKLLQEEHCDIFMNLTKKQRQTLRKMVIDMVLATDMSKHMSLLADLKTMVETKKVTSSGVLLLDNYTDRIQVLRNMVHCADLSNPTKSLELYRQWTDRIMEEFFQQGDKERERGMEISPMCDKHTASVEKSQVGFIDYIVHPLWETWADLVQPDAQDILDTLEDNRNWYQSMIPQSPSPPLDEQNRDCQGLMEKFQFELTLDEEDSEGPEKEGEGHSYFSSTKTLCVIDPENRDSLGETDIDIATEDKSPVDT
How it was run: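 ACTOne HEK293 cells carry a modified cAMP-gated CNG channel and express endogenous PDE4; plated 1000 cells/well, compounds up to 22.9 uM final. Membrane-potential dye fluorescence (ex 535/em 590) was read; parental cells received 10 uM forskolin + 100 uM RO 20-1724.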

[8] = target: Guanine nucleotide-binding protein G(i) subunit alpha-1 (Homo sapiens) (UniProt P63096); test: qHTS Assay for Inhibitors of RGS12 GoLoco Motif Activity (Green Fluorophore) (AID 879);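 note: negative values mean loss of peptide binding seen as reduced polarization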
Chain of Guanine nucleotide-binding protein G(i) subunit alpha-1 (Homo sapiens) (P63096 whole entry, looked up): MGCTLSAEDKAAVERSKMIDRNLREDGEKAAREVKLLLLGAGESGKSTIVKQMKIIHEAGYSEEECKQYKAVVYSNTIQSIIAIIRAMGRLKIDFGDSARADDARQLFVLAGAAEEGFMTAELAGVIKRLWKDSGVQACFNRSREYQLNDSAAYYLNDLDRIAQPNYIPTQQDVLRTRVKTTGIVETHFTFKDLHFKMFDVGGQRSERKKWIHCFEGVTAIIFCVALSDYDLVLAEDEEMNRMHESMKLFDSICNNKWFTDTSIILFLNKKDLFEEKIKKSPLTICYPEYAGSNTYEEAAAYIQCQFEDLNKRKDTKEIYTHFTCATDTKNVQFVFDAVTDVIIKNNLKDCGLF
How it was run: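 A drop in FITC polarization marked displacement of the FITC-tagged RGS12 GoLoco peptide (10 nM) from Gαi1 (50 nM). Compounds were incubated 10 min at room temperature in Tris pH 7.5 buffer containing 150 mM NaCl, 0.1 mM GDP and 0.05% NP40; unlabeled peptide titration served as control.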

[9] = target: Cytochrome P450 3A4 (Homo sapiens) (UniProt P08684); test: qHTS Assay for Activators of Cytochrome P450 3A4 (AID 885); note: nearly all actives have a fitted effect of over 65% in size
Chain of Cytochrome P450 3A4 (Homo sapiens) (P08684 whole entry, looked up): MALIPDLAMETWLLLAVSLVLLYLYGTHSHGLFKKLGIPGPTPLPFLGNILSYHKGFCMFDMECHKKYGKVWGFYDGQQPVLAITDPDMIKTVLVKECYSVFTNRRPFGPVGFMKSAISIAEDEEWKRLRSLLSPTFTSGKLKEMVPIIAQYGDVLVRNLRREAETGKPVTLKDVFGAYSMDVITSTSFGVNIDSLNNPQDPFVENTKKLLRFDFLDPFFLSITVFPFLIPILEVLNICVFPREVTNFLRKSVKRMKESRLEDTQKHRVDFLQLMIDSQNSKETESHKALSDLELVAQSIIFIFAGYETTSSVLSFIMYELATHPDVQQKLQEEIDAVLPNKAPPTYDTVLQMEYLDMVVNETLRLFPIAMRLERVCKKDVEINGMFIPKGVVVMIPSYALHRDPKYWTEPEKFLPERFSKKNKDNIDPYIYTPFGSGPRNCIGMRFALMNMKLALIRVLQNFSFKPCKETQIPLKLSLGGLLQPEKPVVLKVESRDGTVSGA
How it was run: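 CYP3A4 activity: Luciferin-PPXE O-dealkylation, 25uM substrate, 200mM KPO4, RT throughout. Read-out is luciferase luminescence; higher values reflect activation.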

[10] = target: Pyruvate kinase PKM (Homo sapiens) (UniProt P14618); test: qHTS Assay for Activators of Human Muscle Pyruvate Kinase (AID 954; active = well fitted curve in the direction sought with a large enough effect, not every such curve was filed as active)
Chain of Pyruvate kinase PKM (Homo sapiens) (P14618 whole entry, looked up): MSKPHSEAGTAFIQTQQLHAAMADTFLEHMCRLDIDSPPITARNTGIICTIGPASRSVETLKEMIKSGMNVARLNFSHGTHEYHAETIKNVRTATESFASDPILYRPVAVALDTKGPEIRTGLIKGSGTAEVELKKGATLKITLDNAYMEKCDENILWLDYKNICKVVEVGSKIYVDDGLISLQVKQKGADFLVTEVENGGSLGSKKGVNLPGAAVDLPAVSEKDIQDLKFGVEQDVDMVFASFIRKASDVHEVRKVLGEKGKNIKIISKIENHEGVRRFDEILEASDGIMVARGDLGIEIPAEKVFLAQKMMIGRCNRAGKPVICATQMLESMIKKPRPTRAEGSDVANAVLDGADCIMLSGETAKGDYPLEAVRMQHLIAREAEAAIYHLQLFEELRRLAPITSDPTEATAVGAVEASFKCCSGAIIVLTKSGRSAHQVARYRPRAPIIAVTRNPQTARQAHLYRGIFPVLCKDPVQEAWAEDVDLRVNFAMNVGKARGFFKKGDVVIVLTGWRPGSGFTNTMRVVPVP
How it was run: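 A coupled luminescent readout tracked ATP made from ADP by purified PKM2. Final conditions included 0.1 nM enzyme, PEP and ADP at 0.5 and 0.1 mM, pH 7.2 imidazole buffer with BSA, and a one-hour room-temperature reaction.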

[11] = target: Alpha-galactosidase A (Homo sapiens) (UniProt P06280); test: Counterscreen for Glucocerebrosidase Inhibitors: qHTS Assay for Human alpha-Galactosidase at pH 4.5 (AID 992)
Chain of Alpha-galactosidase A (Homo sapiens) (P06280 whole entry, looked up): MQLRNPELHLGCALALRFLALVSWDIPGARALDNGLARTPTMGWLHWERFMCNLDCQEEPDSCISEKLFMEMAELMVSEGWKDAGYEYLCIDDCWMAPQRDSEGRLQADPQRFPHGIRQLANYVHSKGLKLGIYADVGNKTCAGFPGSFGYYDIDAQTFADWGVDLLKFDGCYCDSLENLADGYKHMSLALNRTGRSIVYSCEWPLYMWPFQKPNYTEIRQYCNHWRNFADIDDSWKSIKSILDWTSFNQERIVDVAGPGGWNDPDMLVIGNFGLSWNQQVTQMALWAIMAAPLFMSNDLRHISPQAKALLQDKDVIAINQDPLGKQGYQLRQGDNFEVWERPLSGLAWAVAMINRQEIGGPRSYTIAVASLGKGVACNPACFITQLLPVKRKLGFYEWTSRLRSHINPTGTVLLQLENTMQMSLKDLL
How it was run: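 Citrate buffer pH 4.5, Tween-20 0.005%. Enzyme 2 nM, substrate 80 uM, 20 min RT. Stop pH 10. Fluorescence Ex 365/Em 440. AC50 by Hill fit.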

[12] = target: alpha-glucosidase (Oryza sativa, rice) (UniProt Q653V4); test: Counterscreen for Glucocerebrosidase Inhibitors: qHTS Assay for Rice alpha-Glucosidase at pH 5.0 (AID 997)
How it was run: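 Endpoint fluorogenic assay at pH 5.0: compounds (0.7 nM to 77 uM) titrated against 4 nM rice enzyme and 400 uM 4-MU-alpha-glucoside for 20 min at room temperature; NaOH/glycine stop, read ex 365/em 440 nm, Hill-fitted AC50.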

[13] = NFAT Signaling Pathway (AID 444; active = well fitted curve in either direction with a large enough effect, not every such curve was filed as active;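 note: carbachol stimulus at about its EC50 of 1 µM final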); conditions: Jurkat NFAT-bla M1, carbachol, beta-lactamase ratio, 5 h; at 7.69 µM (top of the series) unless noted
How it was run: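 Jurkat cells carrying an NFAT-driven β-lactamase reporter and co-transfected muscarinic M1 receptor were treated with compound plus carbachol (1 uM final, an EC50 level) for 5 h at 37 °C. CCF4 loading followed for 1 h at RT; 460/530 nm ratio gave %activity.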

[14] = target: Cytochrome P450 2C9 (Homo sapiens) (UniProt P11712); test: qHTS Assay for Inhibitors and Substrates of Cytochrome P450 2C9 (AID 883); note: nearly all actives have a fitted effect of over 60% in size
Chain of Cytochrome P450 2C9 (Homo sapiens) (P11712 whole entry, looked up): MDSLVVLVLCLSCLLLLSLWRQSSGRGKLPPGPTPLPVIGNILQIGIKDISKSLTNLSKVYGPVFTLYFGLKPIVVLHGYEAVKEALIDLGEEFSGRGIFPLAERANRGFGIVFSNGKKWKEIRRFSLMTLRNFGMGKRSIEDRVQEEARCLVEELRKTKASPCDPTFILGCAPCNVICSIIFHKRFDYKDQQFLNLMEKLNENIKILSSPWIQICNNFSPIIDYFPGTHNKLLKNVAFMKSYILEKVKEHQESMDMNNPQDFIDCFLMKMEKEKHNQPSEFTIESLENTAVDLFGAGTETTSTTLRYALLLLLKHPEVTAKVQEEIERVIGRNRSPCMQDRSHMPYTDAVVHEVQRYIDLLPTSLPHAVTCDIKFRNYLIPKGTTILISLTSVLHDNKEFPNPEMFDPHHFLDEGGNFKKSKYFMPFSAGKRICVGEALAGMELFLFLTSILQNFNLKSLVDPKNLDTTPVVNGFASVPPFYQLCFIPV
How it was run: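 CYP2C9 deoxyluciferin hydroxylation, 37C, 60 min with NADPH regeneration; 10nM enzyme, 100uM Luciferin-H (KM). Glo detection reagent stopped reaction; luminescence normalized to sulphaphenazole (57uM) full inhibition.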

[15] = qHTS Assay for Identification of Small Molecule Agonists for Hypoxia Response Element Signaling Pathway (AID 914; active = well fitted activation curve with a large enough effect in the signal ratio, with a control signal flat, not every such curve was filed as active; the % refers to the signal ratio; note: potency is the fitted concentration of half-maximal effect); conditions: ME-180 (cervical carcinoma) HRE-bla reporter, beta-lactamase ratio, CoCl2, 17 h; activation: stronger effect = higher value
How it was run: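 HRE-bla ME-180 cells with beta-lactamase reporter under hypoxia response element, compounds with EC50 CoCl2 for 17 hours at 37 C. CCF4 substrate, 460nm/530nm emission ratio gave %Activity; AC50 from titration series.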

[16] = qHTS Assay for Identification of Small Molecule Antagonists for NFkB Signaling Pathway (AID 895; active = well fitted inhibition curve with a large enough effect in the signal ratio, with a control signal flat, not every such curve was filed as active; the % refers to the signal ratio)
How it was run: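 NFkB-bla ME-180 cervical carcinoma cells with beta-lactamase reporter under NFkB response element; compounds added, then TNF alpha at 10 pM final (EC50), 5 h at 37 C. LiveBLAzer substrate 2 h, room temperature; emission 460/530 nm at 405 nm excitation.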

[17] = qHTS Assay for Identification of Small Molecule Agonists for Thrombopoietin (TPO) Signaling Pathway (AID 917)
How it was run: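 Quantitative HTS for pathway activators: compounds were pin-transferred onto IL-3-starved Ba/F3 cells expressing human TPO receptor, TPO was added at its EC50 (26 pM final), and after 24 hrs at 37 C reporter luciferase was measured.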

[18] = target: Muscarinic acetylcholine receptor M1 (Rattus norvegicus) (UniProt P08482); test: qHTS Assay for Antagonists of Acetylcholine Muscarinic M1 Receptor: Kinetic Measurement of Intracellular Calcium Response (AID 943);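 note: Fluo-4 calcium signal as peak divided by basal fluorescence over 4 min; nearly all actives have a fitted effect of over 75% in size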
Chain of Muscarinic acetylcholine receptor M1 (Rattus norvegicus) (P08482 whole entry, looked up): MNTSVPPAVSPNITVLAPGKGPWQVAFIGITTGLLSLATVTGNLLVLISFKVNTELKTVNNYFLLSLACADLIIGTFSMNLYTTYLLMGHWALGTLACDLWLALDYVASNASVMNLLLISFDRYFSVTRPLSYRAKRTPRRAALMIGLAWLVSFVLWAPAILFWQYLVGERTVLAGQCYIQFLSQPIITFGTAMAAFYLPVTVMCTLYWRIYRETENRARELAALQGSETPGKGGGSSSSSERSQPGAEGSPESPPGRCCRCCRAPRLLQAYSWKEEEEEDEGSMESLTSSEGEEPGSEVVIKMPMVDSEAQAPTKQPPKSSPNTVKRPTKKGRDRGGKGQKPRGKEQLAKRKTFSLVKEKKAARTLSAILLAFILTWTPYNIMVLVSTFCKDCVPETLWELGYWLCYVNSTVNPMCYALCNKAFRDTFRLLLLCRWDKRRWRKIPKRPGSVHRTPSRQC
How it was run: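 Read-out: peak over basal Fluo-4 fluorescence, kinetic at 1 Hz for 4 min after EC80 carbachol (100 nM final). Rat M1-CHO cells, dye loaded 1 h at 37C, compound added 10 min before agonist.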

[19] = target: Muscarinic acetylcholine receptor M1 (Rattus norvegicus) (UniProt P08482); test: qHTS Assay for Antagonists of Acetylcholine Muscarinic M1 Receptor: Measurement of IP-One Response (AID 944); note: nearly all actives have a fitted effect of over 75% in size
How it was run: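 Read-out: HTRF competition between d2-IP1 and Eu-cryptate anti-IP1 antibody, emission 620 and 665 nm. Stimulus was carbachol, EC80 (200 nM), for 30 min in M1-CHO cells (rat receptor), after 10 min compound pre-treatment.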

[20] = target: Pyruvate kinase (Leishmania mexicana) (UniProt Q27686); test: qHTS Validation Assay for Inhibitors of Leishmania Mexicana Pyruvate Kinase (AID 945)
How it was run: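 Eight-point qHTS titrations in triplicate, data normalized to DMSO neutral control. Reaction: 0.2 nM LmPYK E451W mutant, 0.5 mM PEP, 0.1 mM ADP, 7 mM MgCl2, pH 7.2, one hour at room temperature; luminescent ATP detection.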

With `CC(C)C[C@H]1C(=O)N2CCC[C@@H]2[C@]2(O)O[C@](NC(=O)[C@H]3C=C4c5cccc6[nH]c(Br)c(c56)C[C@H]4N(C)C3)(C(C)C)C(=O)N12` the activity change, negative = inhibition [1] was -28.4% [at 17.2 µM], the Potency [2] was “inactive” and the activity, negative = inhibition ([3]; at 17.2 µM (top of the series)) was -20.4%. For the same molecule, the activity, negative = inhibition ([3]; at 38 µM (top of the series)) was -18.7%, the Potency [4] was > 46 µM and > 20.6 µM and the Potency [5] was > 46 µM and > 20.6 µM. The Potency [6] was “inactive”, the Potency [7] was “inactive” and the outcome [8] was “inactive”. For the same molecule, the Potency [9] was “inactive”, the outcome [10] was “inactive” and the outcome [11] was “inactive”. For the same molecule, the Potency [12] was “inactive”.
In the case of `CCN(CC)[C@@H](C)C(=O)N1c2ccccc2Sc2ccccc21`, the activity change, negative = inhibition [1] is reported as 14.4% [at 38 µM], the Potency [2] is reported as “inactive” and the activity change, negative = inhibition [13] is reported as -74.6% [at 38 µM] (active). The Potency [4] was greater than 46 µM, the Potency [5] was greater than 46 µM and the Potency [6] was “inactive”. The Potency [7] was “inactive” and the Potency [14] was “inactive”.
For `CCNc1ncc2nc(-c3ccccc3)c(=O)n(C3CC3)c2n1`, the activity change, negative = inhibition [1] was -3.39%, the Potency [2] was 2.51 µM (active) and the activity change, negative = inhibition [13] was 23.2%. For the same molecule, the Potency [4] was greater than 9.22 µM, the Potency [5] was greater than 46 µM and the Potency [6] was “inactive”. For the same molecule, the Potency [15] was 2.51 µM (active).
For `Nc1c2c(nc3ccccc13)CCC[C@H]2O`, the activity change, negative = inhibition [1] was 1.75% [at 38 µM], the Potency [2] was 10 µM (active) and the activity change, negative = inhibition [13] was 0.441% [at 38 µM]. The Potency [4] was greater than 46 µM, the Potency [5] was greater than 46 µM and the Potency [6] was “inactive”. The Potency [7] was “inactive”, the Potency [14] was “inactive” and the Potency [16] was “inactive”. The outcome [17] was “inactive”, the Potency [18] was “inactive” and the Potency [19] was “inactive”. For the same molecule, the outcome [20] was “inactive”, the outcome [10] was “inactive” and the outcome [11] was “inactive”. For the same molecule, the Potency [12] was “inactive”.
In the case of `C=C(C)[C@@H]1CC=C(C(=O)O)CC1`, the activity change, negative = inhibition [1] is reported as 3.75% [at 38 µM], the Potency [2] is reported as “inactive” and the activity change, negative = inhibition [13] is reported as -3.51% [at 38 µM]. For the same molecule, the Potency [4] was greater than 46 µM, the Potency [5] was greater than 46 µM and the Potency [6] was “inactive”. For the same molecule, the Potency [7] was “inactive”, the Potency [16] was “inactive” and the outcome [17] was “inactive”. The Potency [19] was “inactive”, the outcome [10] was “inactive” and the outcome [11] was “inactive”. For the same molecule, the Potency [12] was “inactive”.
With `Nc1nc(Cl)nc2c1ncn2[C@@H]1O[C@@H](COP(=O)(O)OP(=O)(O)OP(=O)(O)O)[C@@H](O)[C@H]1O` the activity change, negative = inhibition [1] was 18.9% [at 38 µM], the Potency [2] was “inactive” and the activity change, negative = inhibition [13] was 9.46% [at 38 µM]. The Potency [4] was greater than 46 µM, the Potency [5] was greater than 46 µM and the Potency [6] was “inactive”. The Potency [7] was “inactive”, the outcome [8] was “inactive” and the Potency [16] was “inactive”. For the same molecule, the Potency [18] was “inactive”, the Potency [19] was “inactive” and the outcome [20] was “inactive”. For the same molecule, the outcome [10] was “inactive”, the outcome [11] was “inactive” and the Potency [12] was “inactive”.
